In the supplement of paper PMC10720658:
± gives the standard deviation of the averaged measurements.

The compounds below were run on AEK1 (Tb927.3.2440) (assay: percent reduction in TR-FRET probe signal relative to DMSO control; higher = stronger displacement of ATP-site probe (binding)). Conditions: 1 µM; incubation time 1 h.

| Structure (SMILES) | percent reduction in TR-FRET probe signal [%] |
| --- | --- |
| CCn1c(-c2nonc2N)nc2c(C#CC(C)(C)O)ncc(OC[C@H]3CCCNC3)c21 | 8.8 ± 4.9 |
| Cn1cnc2c(F)c(Nc3ccc(Br)cc3F)c(C(=O)NOCCO)cc21 | -1.44 ± 2.7 |
| O=c1cc(-c2ccccc2)oc2c(O)c(O)ccc12 [7,8-Dihydroxyflavone] | -6.52 ± 5.7 |
